In PubChem BioAssay (Tox21):
Records with an inconclusive call do not appear. The source made the active and inactive calls. Unless noted, calls come from the whole dose curve; as a rule, active = well fitted curve in the direction sought with a large enough effect in the repeat runs; inconclusive = weak or mixed curves; inactive = no such curve, though single readings can be large; an effect the other way counts as inactive or inconclusive.

Key:
[1] = A CellTox Green Cytotoxicity Assay to monitor cytotoxicity in HepG2 cells - 8 hour (AID 1224890); note: nearly all actives have a fitted effect of over 45% in size
Procedure, shortened: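 Fluorescent DNA-binding dye, 600 HepG2 cells/well, 5 h preincubation then compound in DMSO; same plates read at 0–40 h, 37 C.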

[2] = qHTS assay to identify small molecule antagonists of the estrogen receptor alpha (ER-alpha) signaling pathway using the BG1 cell line in the presence of 0.1 nM 17-beta-estradiol - cell viability counter screen (AID 1259241); note: nearly all actives have a fitted effect of over 40% in size
Procedure, shortened: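 Following 5 days in phenol red-free medium with charcoal-stripped serum, VM7Luc4E2 cells received test compounds alongside 0.1 nM 17beta-estradiol (final) at 37C for 22 hr. Live cells were then quantified via protease-substrate fluorescence.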

[3] = qHTS assay to identify small molecule antagonists of the androgen receptor (AR) signaling pathway using the MDA cell line in the presence of 0.5 nM R1881 - cell viability counter screen (AID 1259242); note: nearly all actives have a fitted effect of over 45% in size
Procedure, shortened: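 Human breast carcinoma MDA-kb2 cells, cultured without CO2, receive compounds alongside 0.5 nM (final) R1881 agonist. After 16 hr at 37C, viability is taken as live-cell protease signal.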

[4] = biological target: Androgen receptor (Homo sapiens) (UniProt P10275); assay: qHTS assay to identify small molecule antagonists of the androgen receptor (AR) signaling pathway using the MDA cell line in the presence of 0.5 nM R1881 (AID 1259243); note: nearly all actives have a fitted effect of over 50% in size
Sequence of Androgen receptor (Homo sapiens) (P10275 whole entry, looked up): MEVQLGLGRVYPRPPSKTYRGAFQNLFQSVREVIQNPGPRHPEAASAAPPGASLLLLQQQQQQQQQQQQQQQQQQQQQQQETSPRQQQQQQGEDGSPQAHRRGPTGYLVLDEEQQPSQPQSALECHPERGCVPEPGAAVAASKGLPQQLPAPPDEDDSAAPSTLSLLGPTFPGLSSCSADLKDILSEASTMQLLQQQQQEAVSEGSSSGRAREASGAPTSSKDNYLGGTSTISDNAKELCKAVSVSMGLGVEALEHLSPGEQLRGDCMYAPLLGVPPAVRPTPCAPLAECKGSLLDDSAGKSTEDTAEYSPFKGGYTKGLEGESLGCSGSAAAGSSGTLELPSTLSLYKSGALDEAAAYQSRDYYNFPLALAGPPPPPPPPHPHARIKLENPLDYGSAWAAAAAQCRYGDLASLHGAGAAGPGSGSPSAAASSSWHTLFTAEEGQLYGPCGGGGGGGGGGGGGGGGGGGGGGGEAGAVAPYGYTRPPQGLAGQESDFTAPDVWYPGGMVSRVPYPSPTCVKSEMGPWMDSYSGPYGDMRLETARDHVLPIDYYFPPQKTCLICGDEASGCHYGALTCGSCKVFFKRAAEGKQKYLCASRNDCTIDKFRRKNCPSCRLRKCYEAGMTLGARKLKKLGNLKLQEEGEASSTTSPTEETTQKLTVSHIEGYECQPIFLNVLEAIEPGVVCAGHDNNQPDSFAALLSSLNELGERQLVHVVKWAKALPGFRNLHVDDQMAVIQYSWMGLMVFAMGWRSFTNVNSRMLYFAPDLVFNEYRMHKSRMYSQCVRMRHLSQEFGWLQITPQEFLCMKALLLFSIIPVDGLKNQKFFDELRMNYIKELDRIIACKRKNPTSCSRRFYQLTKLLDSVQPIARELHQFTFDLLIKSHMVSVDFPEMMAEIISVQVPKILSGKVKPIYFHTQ
Procedure, shortened: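 Cells: MDA-kb2 (MMTV-luc). Stimulus: 0.5 nM R1881. Time: 16 hr, 37C, no CO2. Detection: ONE-Glo luminescence after 30 min at RT.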

[5] = biological target: Estrogen receptor (Homo sapiens) (UniProt P03372); assay: qHTS assay to identify small molecule antagonists of the estrogen receptor alpha (ER-alpha) signaling pathway using the BG1 cell line in the presence of 0.1 nM 17-beta-estradiol (AID 1259244); note: nearly all actives have a fitted effect of over 50% in size
Sequence of Estrogen receptor (Homo sapiens) (P03372 whole entry, looked up): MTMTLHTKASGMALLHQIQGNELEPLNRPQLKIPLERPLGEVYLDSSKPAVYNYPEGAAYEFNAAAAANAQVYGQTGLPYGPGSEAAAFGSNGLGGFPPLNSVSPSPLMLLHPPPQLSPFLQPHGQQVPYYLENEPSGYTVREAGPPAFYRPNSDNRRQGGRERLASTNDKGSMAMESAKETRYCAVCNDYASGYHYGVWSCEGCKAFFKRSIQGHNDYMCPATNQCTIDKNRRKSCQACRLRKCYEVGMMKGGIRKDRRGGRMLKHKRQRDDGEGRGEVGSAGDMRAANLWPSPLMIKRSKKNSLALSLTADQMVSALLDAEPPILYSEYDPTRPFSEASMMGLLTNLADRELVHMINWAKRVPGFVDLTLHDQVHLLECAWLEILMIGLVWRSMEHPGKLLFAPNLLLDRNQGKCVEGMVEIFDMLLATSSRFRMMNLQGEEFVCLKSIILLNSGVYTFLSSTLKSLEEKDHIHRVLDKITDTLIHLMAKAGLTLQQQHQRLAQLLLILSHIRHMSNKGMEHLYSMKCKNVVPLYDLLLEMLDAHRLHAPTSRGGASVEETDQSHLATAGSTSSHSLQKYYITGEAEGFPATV
Procedure, shortened: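 Seeding of stripped-serum-adapted VM7Luc4E2 cells, 24 h attachment, compound transfer, then 0.1 nM final 17beta-estradiol; after 22 h incubation, ONE-Glo reagent and luminescence reading.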

[6] = qHTS assay to identify small molecule phospholipidosis (PLD) inducers (AID 1259344; active = well fitted curve in the direction sought with a large enough effect; an effect the other way counts as inactive or inconclusive)
Procedure, shortened: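 Phospholipid accumulation was scored by imaging: fixed, Hoechst-counterstained HepG2 cells stained with LipidTOX Red after 24 h compound exposure at 37 C. Read-outs were pit count and pit intensity per well or per cell, with amiodarone and DMSO controls.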

[7] = qHTS assay to identify small molecule HDAC inhibitors (AID 1259364);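 note: wild-type HCT-116 cells with endogenous class I/II HDAC activity; top concentration of the series differs between compounds; nearly all actives have a fitted effect of over 45% in size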
Procedure, shortened: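 After a 2 hr compound incubation (37C, 5% CO2), HCT-116 cells seeded at 1,500/well the day before received HDAC-Glo reagent; signal read as luminescence after 30 min at room temperature.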

[8] = qHTS assay to identify small molecule HDAC inhibitors - cell viability counter screen (AID 1259365); note: series mostly up to about 92 µM; nearly all actives have a fitted effect of over 50% in size
Procedure, shortened: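 HCT-116 wild-type, overnight attachment; 2hr drug exposure, 37C; CellTiter-Glo luminescent ATP readout after 30min RT.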

[9] = qHTS assay to identify small molecule agonists of the sonic hedgehog signaling (Shh) pathway - cell viability counter screen (AID 1259366); note: nearly all actives have a fitted effect of over 50% in size
Procedure, shortened: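 Compounds in DMSO were pin-transferred onto 3T3 Gli1-Luc cells that had settled 4hr; plates then stood 24hr at 37C and 5% CO2. One hour before the end, CellTiter-Fluor was added and fluorescence recorded.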

[10] = qHTS assay to identify small molecule antagonists of the sonic hedgehog signaling (Shh) pathway - cell viability counter screen (AID 1259367); note: nearly all actives have a fitted effect of over 55% in size
Procedure, shortened: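 Viability was read by CellTiter-Fluor fluorescence in the same wells, reagent added 23 hr into compound treatment and incubated 1 hr at 37C. The 3T3 Gli1-Luc reporter cells (2,000/well) received conditioned medium after compound and ran 24 hr.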

[11] = qHTS assay to identify small molecule agonists of the sonic hedgehog signaling (Shh) pathway (AID 1259368; calls by dose curve;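 note: NIH/3T3-derived 3T3Gli1-Luc cells carrying a stable Gli1-driven firefly luciferase reporter; series mostly up to about 92 µM; nearly all actives have a fitted effect of over 15% in size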)
Procedure, shortened: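 Stable NIH/3T3 Gli1-Luc reporter clone; 24 hr cpd exposure after a 4 hr settling period; luminescence endpoint.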

[12] = qHTS assay to identify small molecule antagonists of the sonic hedgehog signaling (Shh) pathway (AID 1259369; calls by dose curve; note: nearly all actives have a fitted effect of over 45% in size)
Procedure, shortened: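 Gli1 transcriptional reporter (firefly Luc) in NIH/3T3 background, conditioned-medium activated. 24hr exposure, luminescence endpoint.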

[13] = biological target: Estrogen receptor beta (Homo sapiens) (UniProt Q92731); assay: qHTS assay to identify small molecule agonists of the estrogen receptor beta (ER-beta) signaling pathway (AID 1259377; active = well fitted activation curve with a large enough effect in the signal ratio in the repeat runs, not every such curve was filed as active; the % refers to the signal ratio)
Sequence of Estrogen receptor beta (Homo sapiens) (Q92731 whole entry, looked up): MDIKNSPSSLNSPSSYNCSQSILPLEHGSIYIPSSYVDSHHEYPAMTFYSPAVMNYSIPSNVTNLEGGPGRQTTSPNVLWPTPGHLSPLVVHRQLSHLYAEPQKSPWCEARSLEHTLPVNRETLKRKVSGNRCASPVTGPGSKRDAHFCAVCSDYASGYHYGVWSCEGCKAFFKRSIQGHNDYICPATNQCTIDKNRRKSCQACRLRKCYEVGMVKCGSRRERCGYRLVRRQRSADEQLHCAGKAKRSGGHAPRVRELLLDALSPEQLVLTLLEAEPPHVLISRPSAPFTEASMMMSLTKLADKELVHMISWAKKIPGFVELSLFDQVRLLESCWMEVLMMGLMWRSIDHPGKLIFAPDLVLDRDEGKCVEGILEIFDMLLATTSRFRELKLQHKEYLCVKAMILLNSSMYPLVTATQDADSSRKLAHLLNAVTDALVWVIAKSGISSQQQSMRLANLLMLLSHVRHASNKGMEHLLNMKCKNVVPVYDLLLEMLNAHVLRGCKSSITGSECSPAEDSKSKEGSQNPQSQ
Procedure, shortened: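 qHTS in ER-beta-UAS-bla HEK293T cells: 6 hr settling, then 16 hr compound at 37C, then LiveBLAzer substrate 2 h at RT before fluorescence reading.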

[14] = biological target: Estrogen receptor beta (Homo sapiens) (UniProt Q92731); assay: qHTS assay to identify small molecule antagonists of the estrogen receptor beta (ER-beta) signaling pathway (AID 1259378; active = well fitted inhibition curve with a large enough effect in the signal ratio in the repeat runs, not every such curve was filed as active; the % refers to the signal ratio)
Procedure, shortened: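 Antagonist mode: compounds added to beta-lactamase reporter HEK293T ER-beta-UAS cells stimulated with E2 (1nM final), 16 hr at 37C. LiveBLAzer B/G FRET substrate, 2 hours room temperature, fluorescence read-out.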

[15] = qHTS assay to identify small molecule agonists of the androgen receptor (AR) signaling pathway in the presence of an antagonist - cell viability counter screen (AID 1259379);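 note: MDA-kb2 human breast cancer cells carrying an MMTV luciferase reporter; series mostly up to about 92 µM; nearly all actives have a fitted effect of over 25% in size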
Procedure, shortened: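 Counter screen for cell viability run in parallel with the AR agonist-mode luciferase assay. MDA-kb2 cells were co-treated with nilutamide (3.0uM final) and compounds, then incubated 16 hr at 37C, and CellTiter-Fluor fluorescence was measured.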

[16] = qHTS assay to identify small molecule agonists of the estrogen receptor beta (ER-beta) signaling pathway - cell viability counter screen (AID 1259380); note: nearly all actives have a fitted effect of over 30% in size
Procedure, shortened: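 In this qHTS counter screen, HEK293T cells carrying an ER-beta/UAS beta-lactamase reporter, grown in 2% charcoal-stripped FBS, received compound for 16 hr; ATP-based CellTiter-Glo luminescence was then read after 30 min at room temperature.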

[17] = biological target: Androgen receptor (Homo sapiens) (UniProt P10275); assay: qHTS assay to identify small molecule agonists of the androgen receptor (AR) signaling pathway in the presence of an antagonist (AID 1259381; calls by dose curve; note: nearly all actives have a fitted effect of over 15% in size)
Procedure, shortened: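 AR antagonist background: nilutamide 3.0uM final. Cell line: MDA-kb2, MMTV-driven luciferase, responsive to both AR and GR. Exposure 16hr, 37C, no CO2; ONE-Glo luminescence.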

[18] = qHTS assay to identify small molecule antagonists of the estrogen receptor beta (ER-beta) signaling pathway - cell viability counter screen (AID 1259382);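 note: HEK293T cells carrying ER-beta-UAS-bla reporter stimulated with estradiol; series mostly up to about 92 µM; nearly all actives have a fitted effect of over 55% in size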
Procedure, shortened: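 HEK293T ER-beta-UAS-bla, 2% charcoal-stripped FBS; compounds + 1nM E2 16 hr 37C; CellTiter-Glo luminescence, 30 min RT.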

[19] = biological target: Estrogen receptor (Homo sapiens) (UniProt P03372); assay: qHTS assay to identify small molecule agonists of the estrogen receptor alpha (ER-alpha) signaling pathway in the presence of an antagonist (AID 1259383; calls by dose curve; note: top concentration of the series differs between compounds; nearly all actives have a fitted effect of over 15% in size)
Procedure, shortened: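 ER-alpha agonism measured under antagonist challenge: 10.0nM ICI-182,780 (final) plus compound, 15 concentrations, 22hr, VM7Luc4E2 ERE-luciferase cells. Read by luminescence.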

[20] = qHTS assay to identify small molecule agonists or antagonists of the thyroid stimulating hormone receptor (TSHR) signaling pathway - wild type cell line counter screen (AID 1259384; calls by dose curve)
Procedure, shortened: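 Counter screen in untransfected Hek293: compounds (15-point titration, triplicate) plus phosphodiesterase inhibitor Ro20-1724 added after 18 h plating; 30 min RT. Intracellular cAMP via competitive d2/cryptate immunoassay, 1 h incubation.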
% is set by controls: 0 for no effect and ±100 for the full control effect.

Cc1ccc2c(Cl)cc(Cl)c(O)c2n1
inactive: Potency [1] | Potency [2] | Potency [3] | Potency [4] | Potency [5] | PLD induction [6] 0.648% [at 1.53 µM] | Potency [7] | outcome [8] | Potency [9] | Potency [10] | Potency [11] | Potency [12] | Potency [13] | Potency [14] | Potency [15] | Potency [16] | Potency [17] | Potency [18] | Potency [19] | outcome [20]

O=C(O)c1ccc(O)c(O)c1
inactive: Potency [1] | Potency [2] | Potency [3] | Potency [4] | Potency [5] | Potency [7] | outcome [8] | Potency [9] | Potency [10] | Potency [11] | Potency [12] | Potency [13] | Potency [14] | Potency [15] | Potency [16] | Potency [17] | Potency [18] | Potency [19] | outcome [20]

CC(COc1ccccc1)NC(C)C(O)c1ccc(O)cc1 (stereo not given)
inactive: Potency [1] | Potency [2] | Potency [3] | Potency [5] | Potency [6] | Potency [7] | outcome [8] | Potency [9] | Potency [10] | Potency [11] | Potency [12] | Potency [16] | Potency [18] | Potency [19] | outcome [20]

O=c1[nH][nH]c2ccccc12
inactive: Potency [1] | Potency [2] | Potency [3] | Potency [4] | Potency [7] | outcome [8] | Potency [9] | Potency [10] | Potency [11] | Potency [12] | Potency [14] | Potency [15] | Potency [17] | Potency [19] | outcome [20]

C/C(=C(\CCO)SS/C(CCO)=C(\C)N(C=O)Cc1cnc(C)nc1N)N(C=O)Cc1cnc(C)nc1N
inactive: Potency [1] | Potency [2] | Potency [3] | Potency [5] | Potency [6] | Potency [7] | outcome [8] | Potency [9] | Potency [10] | Potency [11] | Potency [12] | Potency [13] | Potency [14] | Potency [15] | Potency [16] | Potency [18] | Potency [19] | outcome [20]

O=C(O)c1ccncc1
inactive: Potency [1] | Potency [2] | Potency [3] | Potency [4] | Potency [7] | outcome [8] | Potency [9] | Potency [10] | Potency [11] | Potency [13] | Potency [14] | Potency [15] | Potency [16] | Potency [17] | Potency [18] | outcome [20]

CC(C)(C(=O)O)c1ccc(C(O)CCCN2CCC(C(O)(c3ccccc3)c3ccccc3)CC2)cc1 (stereo not given)
inactive: Potency [1] | Potency [2] | Potency [3] | Potency [5] | Potency [6] | Potency [7] | outcome [8] | Potency [9] | Potency [11] | Potency [12] | Potency [14] | Potency [15] | Potency [16] | Potency [18] | Potency [19] | outcome [20]

CCN(CCCCOC(=O)c1ccc(OC)c(OC)c1)C(C)Cc1ccc(OC)cc1 (stereo not given)
inactive: Potency [1] | Potency [2] | Potency [3] | Potency [5] | Potency [6] | Potency [7] | outcome [8] | Potency [9] | Potency [10] | Potency [11] | Potency [12] | Potency [13] | Potency [14] | Potency [18] | Potency [19] | outcome [20]
